{
  "source": "paper PMC4336329",
  "about": "(PLoS ONE, 2015)",
  "note": "Among all 310,000 compounds or so, about 14,000 (4.5%) showed an effect of 50% or more. Effects have a minus sign here. Shown is part of a subset that was picked to be rich in strong results.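 Note: peak tail current of the secondary pulse compared with the same well before compound.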",
  "data": [
    {"target": "human ether-à-go-go-related gene (hERG) potassium channel (human, UniProt Q12809)", "sequence (Q12809 whole entry, looked up)": "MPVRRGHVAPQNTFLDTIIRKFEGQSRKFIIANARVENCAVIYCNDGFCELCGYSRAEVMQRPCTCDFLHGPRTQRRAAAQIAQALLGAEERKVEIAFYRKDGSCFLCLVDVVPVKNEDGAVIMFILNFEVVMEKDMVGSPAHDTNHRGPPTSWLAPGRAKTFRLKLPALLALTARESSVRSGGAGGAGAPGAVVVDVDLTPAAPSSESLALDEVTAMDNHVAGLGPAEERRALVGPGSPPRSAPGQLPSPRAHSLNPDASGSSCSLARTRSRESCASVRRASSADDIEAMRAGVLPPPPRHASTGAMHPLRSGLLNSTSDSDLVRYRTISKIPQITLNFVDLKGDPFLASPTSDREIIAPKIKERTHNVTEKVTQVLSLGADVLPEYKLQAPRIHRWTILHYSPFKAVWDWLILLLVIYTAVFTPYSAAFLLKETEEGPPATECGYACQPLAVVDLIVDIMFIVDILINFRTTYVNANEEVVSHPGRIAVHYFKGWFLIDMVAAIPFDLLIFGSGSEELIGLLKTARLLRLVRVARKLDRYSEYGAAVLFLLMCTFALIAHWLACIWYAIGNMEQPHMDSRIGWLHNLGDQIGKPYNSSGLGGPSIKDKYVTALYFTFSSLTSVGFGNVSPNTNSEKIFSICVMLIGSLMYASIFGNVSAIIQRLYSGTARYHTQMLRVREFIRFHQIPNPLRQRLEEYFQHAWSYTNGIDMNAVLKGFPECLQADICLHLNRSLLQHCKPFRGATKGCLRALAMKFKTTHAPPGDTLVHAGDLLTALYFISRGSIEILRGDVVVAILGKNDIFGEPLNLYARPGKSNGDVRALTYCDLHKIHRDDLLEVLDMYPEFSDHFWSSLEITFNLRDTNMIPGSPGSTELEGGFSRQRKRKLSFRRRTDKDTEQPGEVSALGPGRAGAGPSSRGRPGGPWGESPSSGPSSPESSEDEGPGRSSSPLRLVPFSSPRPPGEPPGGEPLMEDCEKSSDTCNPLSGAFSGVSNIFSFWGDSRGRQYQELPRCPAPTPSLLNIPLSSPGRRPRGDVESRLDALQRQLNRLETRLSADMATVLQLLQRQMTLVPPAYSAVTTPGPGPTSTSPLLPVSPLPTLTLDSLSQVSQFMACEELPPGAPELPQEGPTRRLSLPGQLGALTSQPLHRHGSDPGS", "assay": "primary screen, population patch clamp on CHO cells stably expressing hERG; higher = less effect of the substance", "units": {"hERG current change (%, negative = inhibition) at 10uM": "%"}, "values": [
      {"molecule": "COCC(=O)Nc1c(C(=O)N2CCCC2)oc2ccccc12", "hERG current change (%, negative = inhibition) at 10uM": 1.46},
      {"molecule": "CC1CCC(NC(=O)C2CCN(c3c4c(nc5ncnn35)CCC4)CC2)CC1", "note": "(stereo not shown)", "hERG current change (%, negative = inhibition) at 10uM": -19.3},
      {"molecule": "Cc1ccc(C)c2[nH]c(=O)c(CN(Cc3ccco3)C(=O)Nc3ccccc3)cc12", "hERG current change (%, negative = inhibition) at 10uM": 1.89},
      {"molecule": "CN(C)c1nc(Oc2ccc(=O)n(-c3ccccc3)n2)nc(N2CCOCC2)n1", "hERG current change (%, negative = inhibition) at 10uM": 9.19},
      {"molecule": "Cc1noc(C)c1S(=O)(=O)N1CCC(C(=O)c2ccccc2)CC1", "hERG current change (%, negative = inhibition) at 10uM": -43},
      {"molecule": "N#Cc1ccc(Oc2ccc(S(=O)(=O)N3CCCCC3)cn2)cc1", "hERG current change (%, negative = inhibition) at 10uM": -24.7},
      {"molecule": "CCCCn1c(=N)n(CC(O)COc2cccc(C)c2)c2ccccc21.Cl", "note": "(stereo not shown)", "hERG current change (%, negative = inhibition) at 10uM": -72.6},
      {"molecule": "CCCN(CCC)C(=O)c1oc2ccccc2c1NC(=O)Cc1cccc(OC)c1", "hERG current change (%, negative = inhibition) at 10uM": 4.67},
      {"molecule": "CCOC(=O)c1[nH]cnc1C(=O)Nc1ccccc1OC", "hERG current change (%, negative = inhibition) at 10uM": -2.79},
      {"molecule": "COc1ccccc1C1C(C#N)=C(N)Oc2cc(C)n(Cc3ccccn3)c(=O)c21", "note": "(stereo not shown)", "hERG current change (%, negative = inhibition) at 10uM": -2.81},
      {"molecule": "COc1cccc(NS(=O)(=O)c2ccc3c(c2)n(C)c(=O)c(=O)n3C)c1", "hERG current change (%, negative = inhibition) at 10uM": -6.59},
      {"molecule": "COc1ccc(C2CC(c3cccs3)=NN2C(=O)CSc2nc3ccccc3s2)cc1", "note": "(stereo not shown)", "hERG current change (%, negative = inhibition) at 10uM": -6.91},
      {"molecule": "CC1CCN(CCCCOc2ccccc2-c2ccccc2)CC1.O=C(O)C(=O)O", "hERG current change (%, negative = inhibition) at 10uM": -72.6},
      {"molecule": "Cc1nc(C(C)N(C)Cc2c(C(=O)N3CCCCC3)nc3c(C)cccn23)c(C)s1", "note": "(stereo not shown)", "hERG current change (%, negative = inhibition) at 10uM": -22.7},
      {"molecule": "CC(Cc1n[nH]c(=S)o1)c1ccccc1", "note": "(stereo not shown)", "hERG current change (%, negative = inhibition) at 10uM": 20.7},
      {"molecule": "CCN1CCN(c2nc(Nc3cccc(C)c3)nc(N)c2[N+](=O)[O-])CC1", "hERG current change (%, negative = inhibition) at 10uM": -70.2},
      {"molecule": "O=C(CCN1C(=O)c2ccncc2C1=O)NCc1ccc(Cl)cc1", "hERG current change (%, negative = inhibition) at 10uM": -51.9},
      {"molecule": "Cc1ccc(C(=O)OCCOc2cccc(Cl)c2)cc1S(=O)(=O)N1CCOCC1", "hERG current change (%, negative = inhibition) at 10uM": -12.2},
      {"molecule": "Cc1cccc2cc(CN(CC3CCCO3)C(=O)NC3CCCCC3)c(=O)[nH]c12", "note": "(stereo not shown)", "hERG current change (%, negative = inhibition) at 10uM": -9.99},
      {"molecule": "Cc1ccc(OCc2nc(-c3ccccn3)n[nH]2)cc1", "hERG current change (%, negative = inhibition) at 10uM": -15.7},
      {"molecule": "O=C(NCCN1CCN(C(=O)c2ccc(Br)cc2)CC1)c1ccc(Br)cc1", "hERG current change (%, negative = inhibition) at 10uM": -71.3},
      {"molecule": "COCc1ccc([C@@H]2C[C@H]3CN(Cc4cccnc4)C(=O)[C@]34CCCN24)o1", "hERG current change (%, negative = inhibition) at 10uM": -3.38},
      {"molecule": "CCc1cc2cc(C(=O)N3CCN(Cc4ccccc4)CC3)sc2s1", "hERG current change (%, negative = inhibition) at 10uM": -36.7},
      {"molecule": "Cc1ccc(S(=O)(=O)Oc2ccc(C(c3c(C)[nH][nH]c3=O)c3c(C)[nH][nH]c3=O)cc2)cc1", "hERG current change (%, negative = inhibition) at 10uM": -1.83},
      {"molecule": "CCS(=O)(=O)Nc1ccc(-c2cc(-c3ccccc3)c3cc(C)ccc3n2)cc1", "hERG current change (%, negative = inhibition) at 10uM": 0.812},
      {"molecule": "COc1cccc(/C=N/NC(=O)CCNc2n[nH]c(=O)[nH]c2=O)c1OC", "hERG current change (%, negative = inhibition) at 10uM": 15.9},
      {"molecule": "COc1ccc(N2CCN(C(=O)CN(c3cccc(OC)c3)S(=O)(=O)c3ccccc3)CC2)cc1", "hERG current change (%, negative = inhibition) at 10uM": -19.4},
      {"molecule": "Cl.O=C(CN1CCN(C2CCCCC2)CC1)Nc1ccccc1N1CCCCC1", "hERG current change (%, negative = inhibition) at 10uM": -66.2},
      {"molecule": "CCCn1c2ccccc2c2cnn(CC(=O)NCCCN3CCN(c4ccccc4)CC3)c(=O)c21", "hERG current change (%, negative = inhibition) at 10uM": -74.2},
      {"molecule": "O=C(CN1CCN(c2ccccc2F)CC1)Nc1ccccc1F", "hERG current change (%, negative = inhibition) at 10uM": -1.86},
      {"molecule": "CCC[N+](CC#Cc1ccccc1)(CCC)CC(=O)OC", "hERG current change (%, negative = inhibition) at 10uM": 9.58},
      {"molecule": "CC(C)NC(=O)C(=O)Nc1cc2c3c(c1)CCC(=O)N3CCC2", "hERG current change (%, negative = inhibition) at 10uM": 11.4},
      {"molecule": "CCN(CC)S(=O)(=O)c1ccc2c(c1)oc(=O)n2CC(=O)N(C)C1CCCCC1", "hERG current change (%, negative = inhibition) at 10uM": -11.9},
      {"molecule": "C/C(=N/NC(=O)C(O)(c1ccccc1)c1ccccc1)c1ccc([N+](=O)[O-])o1", "hERG current change (%, negative = inhibition) at 10uM": -71.6},
      {"molecule": "CCNc1nc(CC)nc2c1oc1ccccc12.Cl", "hERG current change (%, negative = inhibition) at 10uM": -11.5},
      {"molecule": "Cl.O=S(=O)(c1ccccc1)N(CC(O)CN1CCCCC1)c1ccccc1", "note": "(stereo not shown)", "hERG current change (%, negative = inhibition) at 10uM": -53.2},
      {"molecule": "Cc1ccccc1S(=O)(=O)N1CC(C(=O)O)=CC[C@H]1c1ccc(Cl)cc1", "hERG current change (%, negative = inhibition) at 10uM": 15.8},
      {"molecule": "Cc1ccc(Cl)c(OCCN2CCCC(C)C2)c1.O=C(O)C(=O)O", "note": "(stereo not shown)", "hERG current change (%, negative = inhibition) at 10uM": -41.8},
      {"molecule": "COc1cc2c(cc1OC)CN(Cc1ccc(OC)c(C)c1OC)CC2", "hERG current change (%, negative = inhibition) at 10uM": -43.6},
      {"molecule": "COc1cc(S(=O)(=O)N2CCCCC2)ccc1NC(=O)c1ccccc1Cl", "hERG current change (%, negative = inhibition) at 10uM": -24.6},
      {"molecule": "O=C(Nc1ccccc1Oc1cccnc1)C1CCCN(Cc2ccccc2O)C1", "note": "(stereo not shown)", "hERG current change (%, negative = inhibition) at 10uM": -57.2},
      {"molecule": "Cc1ccc(C)c(S(=O)(=O)N2CCC3(CC2)OCCN3S(=O)(=O)c2cccs2)c1", "hERG current change (%, negative = inhibition) at 10uM": 5.64},
      {"molecule": "CCCN(CCC)Cc1cc(=O)oc2cc3c(cc12)CCC3", "hERG current change (%, negative = inhibition) at 10uM": -9.37},
      {"molecule": "CCOC(=O)N1CCC(N2C(=O)c3ccccc3C2Nc2ccc(S(=O)(=O)N3CCOCC3)cc2)CC1", "note": "(stereo not shown)", "hERG current change (%, negative = inhibition) at 10uM": -16.7},
      {"molecule": "Cc1cccc(OCC(O)CN2CCc3ccccc3C2)c1.Cl", "note": "(stereo not shown)", "hERG current change (%, negative = inhibition) at 10uM": -38},
      {"molecule": "C=C1C(=O)O[C@@H]2C[C@@H](C)[C@H]3C=CC(=O)[C@]3(O)C[C@@H]12", "hERG current change (%, negative = inhibition) at 10uM": 19.3},
      {"molecule": "Cc1noc(C)c1CSCC(=O)Nc1cc(C(F)(F)F)ccc1N1CCOCC1", "hERG current change (%, negative = inhibition) at 10uM": -37.9},
      {"molecule": "Cc1cccc(C)c1NC(=O)CSc1nnc(-c2ccncc2)n1Cc1ccco1", "hERG current change (%, negative = inhibition) at 10uM": -29.2},
      {"molecule": "O=C(CSc1nnc(CNC(=O)c2ccccc2)o1)c1ccc(Cl)cc1", "hERG current change (%, negative = inhibition) at 10uM": -30.3},
      {"molecule": "CCCCOC(=O)n1c(SCC(=O)N(CC)CC)nc2ccccc21", "hERG current change (%, negative = inhibition) at 10uM": -34.7},
      {"molecule": "Cc1ccc(CNC(=O)c2cc(S(=O)(=O)N3CCOCC3)cn2C)cc1", "hERG current change (%, negative = inhibition) at 10uM": -12.5},
      {"molecule": "Cc1ccc(C)c(S(=O)(=O)N2CCCC2CNC(=O)c2ccc([N+](=O)[O-])cc2)c1", "note": "(stereo not shown)", "hERG current change (%, negative = inhibition) at 10uM": -81.8},
      {"molecule": "CCN1CCN(CC(O)COCCOc2ccc(Br)cc2)CC1.Cl", "note": "(stereo not shown)", "hERG current change (%, negative = inhibition) at 10uM": -12.3},
      {"molecule": "CC(C)(C)C(=O)Cn1ncc(N2CCOCC2)c(Cl)c1=O", "hERG current change (%, negative = inhibition) at 10uM": -71.9},
      {"molecule": "COCCNC(=O)c1ccc(CS(=O)(=O)c2c(Cl)cccc2Cl)o1", "hERG current change (%, negative = inhibition) at 10uM": 0.994},
      {"molecule": "CN1CCCN(Cc2nc(-c3ccc(Cl)cc3)no2)CC1", "hERG current change (%, negative = inhibition) at 10uM": -72.6},
      {"molecule": "O=C(c1ccco1)N1CCN(c2ncnc3c(-c4ccc(Cl)cc4)nsc23)CC1", "hERG current change (%, negative = inhibition) at 10uM": 4.82},
      {"molecule": "CC(C)(C)NS(=O)(=O)c1ccc(OCC(=O)NCCC2=CCCCC2)cc1", "hERG current change (%, negative = inhibition) at 10uM": -14.1}
    ]}
  ]
}
